# Compounds without any hit were thinned out: in the full panel of roughly 79,000, 15% have a hit. A number with no mark means an inactive call. The source made the active and inactive calls. Rule as the data show it: active = growth inhibition above about 70%; inactive = the rest.
# Assays:
# [1] = NCI Yeast Anticancer Drug Screen. Data for the rad52 strain (AID 147);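 also: 0% = growth of vehicle-treated control cultures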; details: S. cerevisiae rad52 mutant growth inhibition, stronger effect = higher value
# In short: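 Genetically altered yeast (DNA damage repair defect) treated with compound; inhibition calculated relative to vehicle.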
# [2] = NCI Yeast Anticancer Drug Screen. Data for the wt1 strain (AID 149);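 also: 0% = growth of vehicle-treated wt1 cultures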; details: S. cerevisiae wt1 strain (SPY 50644) growth inhibition, stronger effect = higher value
# In short: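 wt1 strain grown with compound or vehicle; inhibition taken from the growth difference.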
# [3] = NCI Yeast Anticancer Drug Screen. Data for the rad50EPP+ strain (AID 151);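 also: 0% = growth of vehicle-treated control cultures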; details: S. cerevisiae rad50 mutant strain, stronger effect = higher value
# In short: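 Strain rad50EPP+; compound exposure; % growth inhibition vs vehicle.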
# [4] = NCI Yeast Anticancer Drug Screen. Data for the mgt1 strain (AID 153); details: S. cerevisiae mgt1 mutant growth inhibition, stronger effect = higher value
# In short: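 Read-out: yeast growth inhibition vs vehicle control. Strain mgt1, drawn from a panel altered in DNA damage repair or cell cycle control.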
# [5] = NCI Yeast Anticancer Drug Screen. Data for the rad50 strain (AID 155);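 also: 0% = growth of vehicle-only cultures of the same strain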; details: S. cerevisiae rad50 strain growth inhibition, stronger effect = higher value
# In short: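 DNA repair mutant yeast, compound exposure, growth read-out; inhibition is taken relative to vehicle.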
# [6] = NCI Yeast Anticancer Drug Screen. Data for the mec2-1 strain (AID 157); details: S. cerevisiae mec2-1 strain, stronger effect = higher value
# In short: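 Cells of the genetically defined mec2-1 yeast strain are incubated with test compound. Inhibition of growth is calculated against vehicle-treated controls.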
# [7] = NCI Yeast Anticancer Drug Screen. Data for the rad14 strain (AID 159);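 also: 0% = growth of vehicle-treated control cultures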; details: S. cerevisiae rad14 strain growth inhibition, stronger effect = higher value
# In short: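 DNA repair-defective yeast, compound-exposed; % growth inhibition derived by comparison with vehicle-treated controls.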
# [8] = NCI Yeast Anticancer Drug Screen. Data for the sgs1 mgt1 strain (AID 161);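 also: 0% = growth of cultures given vehicle only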; details: S. cerevisiae sgs1 mgt1 strain, stronger effect = higher value
# In short: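 Mutant yeast exposed to compound; growth scored against vehicle-only wells.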
# [9] = NCI Yeast Anticancer Drug Screen. Data for the CLN2oe strain (AID 163);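 also: 0% = growth of vehicle-only control cultures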; details: S. cerevisiae CLN2oe strain, stronger effect = higher value
# In short: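 Strain altered in cell-cycle control, incubated with compound; growth compared to solvent-treated controls.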
# [10] = NCI Yeast Anticancer Drug Screen. Data for the cln2 rad14 strain (AID 165);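 also: 0% = growth equal to vehicle treated cultures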; details: S. cerevisiae cln2 rad14 strain, stronger effect = higher value
# In short: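 The screen exposed genetically defined yeast (cln2 rad14) to test compounds and scored growth inhibition relative to vehicle-treated controls.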
# [11] = NCI Yeast Anticancer Drug Screen. Data for the bub3 strain (AID 167); details: S. cerevisiae bub3 mutant strain, stronger effect = higher value
# In short: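 In this screen, a yeast mutant lacking normal mitotic checkpoint function is challenged with compound. Relative growth versus vehicle gives the inhibition value.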
# [12] = NCI Yeast Anticancer Drug Screen. Data for the wt2 strain (AID 169);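 also: 0% = growth of vehicle-treated yeast cultures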; details: S. cerevisiae wt2 strain growth inhibition, stronger effect = higher value
# In short: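 Steps: yeast strain treated with compound; growth recorded; inhibition calculated relative to cultures given vehicle alone.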
# [13] = NCI Yeast Anticancer Drug Screen. Data for the mlh1 strain (AID 171);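 also: 0% = growth of vehicle-treated control cultures of the same strain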; details: S. cerevisiae mlh1 strain growth inhibition, stronger effect = higher value
# In short: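 Yeast screen: mutant strain plus compound, growth scored against vehicle control wells.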
# [14] = NCI Yeast Anticancer Drug Screen. Data for the mlh1 rad18 strain (AID 175); details: S. cerevisiae mlh1 rad18 strain growth inhibition, stronger effect = higher value
# In short: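 Compound-treated yeast growth, normalised to vehicle controls. Strain bears defined DNA repair mutations.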
# [15] = NCI Yeast Anticancer Drug Screen. Data for the rad18 strain (AID 177); details: S. cerevisiae rad18 mutant growth inhibition, stronger effect = higher value
# In short: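 Inhibition values reflect reduced yeast growth compared with vehicle-treated controls, using a strain engineered with a DNA damage repair defect.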
# [16] = at 5.0 µM (retest, dose inferred, filed as 0.5)
# [17] = at 50.0 µM (retest, dose inferred, filed as 5.0)
smiles,measurement,setting,value
CN(C)CCn1c2c3ccccc3ccc2c2oc(=O)c3ccccc3c21,growth inhibition,[1]; at 1.2 µM,24%
same,growth inhibition,[1]; at 3.7 µM,21%
same,growth inhibition,[1]; at 11.0 µM,94% (active)
same,growth inhibition,[1]; at 33.0 µM,98% (active)
same,growth inhibition,[1]; at 100.0 µM,97% (active)
same,growth inhibition,[2]; at 1.2 µM,13%
same,growth inhibition,[2]; at 3.7 µM,8%
same,growth inhibition,[2]; at 11.0 µM,35%
same,growth inhibition,[2]; at 33.0 µM,92% (active)
same,growth inhibition,[2]; at 100.0 µM,92% (active)
same,growth inhibition,[3]; at 1.2 µM,19%
same,growth inhibition,[3]; at 3.7 µM,54%
same,growth inhibition,[3]; at 11.0 µM,94% (active)
same,growth inhibition,[3]; at 33.0 µM,97% (active)
same,growth inhibition,[3]; at 100.0 µM,94% (active)
same,growth inhibition,[4]; at 1.2 µM,-7%
same,growth inhibition,[4]; at 3.7 µM,10%
same,growth inhibition,[4]; at 11.0 µM,49%
same,growth inhibition,[4]; at 33.0 µM,96% (active)
same,growth inhibition,[4]; at 100.0 µM,93% (active)
same,growth inhibition,[5]; at 1.2 µM,21%
same,growth inhibition,[5]; at 3.7 µM,51%
same,growth inhibition,[5]; [16],52%
same,growth inhibition,[5]; at 11.0 µM,93% (active)
same,growth inhibition,[5]; at 33.0 µM,97% (active)
same,growth inhibition,[5]; [17],95% (active)
same,growth inhibition,[5]; at 50.0 µM,86.5% (active)
same,growth inhibition,[5]; at 100.0 µM,92% (active)
same,growth inhibition,[6]; at 1.2 µM,17%
same,growth inhibition,[6]; at 3.7 µM,12%
same,growth inhibition,[6]; [16],-12%
same,growth inhibition,[6]; at 11.0 µM,40%
same,growth inhibition,[6]; at 33.0 µM,95% (active)
same,growth inhibition,[6]; [17],98% (active)
same,growth inhibition,[6]; at 50.0 µM,88.3% (active)
same,growth inhibition,[6]; at 100.0 µM,91% (active)
same,growth inhibition,[7]; at 1.2 µM,3%
same,growth inhibition,[7]; at 3.7 µM,-2%
same,growth inhibition,[7]; at 11.0 µM,35%
same,growth inhibition,[7]; at 33.0 µM,95% (active)
same,growth inhibition,[7]; at 100.0 µM,91% (active)
same,growth inhibition,[8]; [16],-1%
same,growth inhibition,[8]; [17],93% (active)
same,growth inhibition,[8]; at 50.0 µM,89% (active)
same,growth inhibition,[9]; at 1.2 µM,-2%
same,growth inhibition,[9]; at 3.7 µM,-3%
same,growth inhibition,[9]; at 11.0 µM,36%
same,growth inhibition,[9]; at 33.0 µM,90% (active)
same,growth inhibition,[9]; at 100.0 µM,89% (active)
same,growth inhibition,[10]; [16],4%
same,growth inhibition,[10]; [17],93% (active)
same,growth inhibition,[10]; at 50.0 µM,84.5% (active)
same,growth inhibition,[11]; at 1.2 µM,-8%
same,growth inhibition,[11]; at 3.7 µM,10%
same,growth inhibition,[11]; [16],3%
same,growth inhibition,[11]; at 11.0 µM,19%
same,growth inhibition,[11]; at 33.0 µM,93% (active)
same,growth inhibition,[11]; [17],95% (active)
same,growth inhibition,[11]; at 50.0 µM,86.8% (active)
same,growth inhibition,[11]; at 100.0 µM,95% (active)
same,growth inhibition,[12]; at 1.2 µM,12%
same,growth inhibition,[12]; at 3.7 µM,3%
same,growth inhibition,[12]; at 11.0 µM,41%
same,growth inhibition,[12]; at 33.0 µM,95% (active)
same,growth inhibition,[12]; at 100.0 µM,95% (active)
same,growth inhibition,[13]; at 1.2 µM,-10%
same,growth inhibition,[13]; at 3.7 µM,-6%
same,growth inhibition,[13]; at 11.0 µM,42%
same,growth inhibition,[13]; at 33.0 µM,95% (active)
same,growth inhibition,[13]; at 100.0 µM,92% (active)
same,growth inhibition,[14]; [16],10%
same,growth inhibition,[14]; [17],96% (active)
same,growth inhibition,[14]; at 50.0 µM,82.7% (active)
same,growth inhibition,[15]; at 1.2 µM,0%
same,growth inhibition,[15]; at 3.7 µM,-7%
same,growth inhibition,[15]; at 11.0 µM,53%
same,growth inhibition,[15]; at 33.0 µM,94% (active)
same,growth inhibition,[15]; at 100.0 µM,91% (active)

# — PubChem BioAssay (NCI)
